Screening data deposited in PubChem by National Center for Advancing Translational Sciences (NCATS).
In the library only some 11% were active in any assay of this set; here they are far more common.
HTT ATP protect: protects HTT-Q103 PC12 cells, measured by ATP. Potency, µM (highest dose often 56.4 µM), hits mostly activators. hit rate 0.14% among 230,000. PC12 HTT-Q103 induced, cytoprotection, ATP luminescence, 40 h. AID 1471; further: nearly all actives have a fitted effect of over 45% in size
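Rat PC12, Q103 Htt exon1-GFP fusion, ecdysone promoter; tebufenozide inducer 100 nM final; compound titration; qHTS, 1500 cells/well; ATPlite luminescent read.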
ALDH1A1 inh: inhibitors of human aldehyde dehydrogenase 1A1 | P00352 | Purified ALDH1A1, NADH fluorescence, propionaldehyde substrate | Potency, µM (top dose mostly 75.3 µM), usual class: inhibitors | hit rate 7.3% among 220,000 | AID 1030; active means well fitted inhibition curve with a large enough effect, not every such curve was filed as active; inconclusive means small, poorly fitted or top-dose-only effect, or another doubt; inactive means no such curve, though single readings can be large or run the other way
HTT aggregate: inhibitors of mutant huntingtin aggregate formation in PC12 cells; Potency, µM (doses to about 46.1 µM), hits mostly inhibitors; hit rate 1.1% among 220,000; PC12 HttQ103-GFP aggregates, Acumen cytometry, 40 h; further: nearly all actives have a fitted effect of over 60% in size
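Ecdysone-promoter PC12 model expressing HTT exon 1 Q103 fused to GFP, induced by tebufenozide at 100 nM final. Compounds titrated; aggregates sized 1–25 µm scored on a 488 nm laser cytometer.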
GoLoco inh red: inhibitors of human Gai1-RGS12 GoLoco interaction (red fluorophore). AID 880. hit rate 0.44% among 230,000. Potency, µM (top dose mostly 61.6 µM), hits mostly inhibitors. P63096. Gai1:RGS12 GoLoco peptide FP, rhodamine, 10 min; active means well fitted inhibition curve with a large enough effect, not every such curve was filed as active; inactive means no such curve, though single readings can be large or run the other way; further: nearly all actives have a fitted effect of over 30% in size
HPGD inh: inhibitors of human 15-hydroxyprostaglandin dehydrogenase (HPGD). purified HPGD, NADH fluorescence kinetic, PGE2 substrate. Potency, µM, usual class: inhibitors. hit rate 4.3% among 150,000. P15428; active means well fitted inhibition curve with a large enough effect, not every such curve was filed as active; inconclusive means small, poorly fitted or top-dose-only effect, or another doubt; inactive means no such curve, though single readings can be large or run the other way
Target sequence (P15428 whole entry, looked up): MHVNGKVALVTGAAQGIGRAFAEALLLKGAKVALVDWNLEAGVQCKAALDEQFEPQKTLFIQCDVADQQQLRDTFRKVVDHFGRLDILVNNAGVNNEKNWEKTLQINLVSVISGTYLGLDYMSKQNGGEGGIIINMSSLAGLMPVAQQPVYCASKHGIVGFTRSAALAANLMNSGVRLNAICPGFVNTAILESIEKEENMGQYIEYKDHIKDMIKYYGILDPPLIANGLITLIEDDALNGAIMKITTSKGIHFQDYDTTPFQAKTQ
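20 nM HPGD preincubated 15 min at room temperature with compound in 50 mM Tris-HCl pH 8, 0.01% Tween 20. Started with 1 mM NAD+ and 30 uM prostaglandin E2; NADH fluorescence (360/450 nm) read 5 times over 30-s intervals, last minus first.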
PNC inhibitor: blocks assembly of the perinucleolar compartment; PC3M PTB-GFP, PNC prevalence imaging, 16 h; stronger effect = lower value; activity change (PNC), negative = inhibition, % at 10 µM; hit rate 3.1% among 140,000; AID 2417;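 active means readout at or below -70, meaning at least 70% loss of cells showing the perinucleolar compartment, a nuclear body marking cancer cells; inconclusive means readout between -30 and a set limit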
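Read-out is percentage of cells bearing a perinucleolar compartment, from automated 20x imaging of fixed, Hoechst-stained PC3M PTB-GFP cells. Cells were seeded 4 h, then exposed 16 h to compound (23 nl of library stock) in duplicate plates.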
Each line names hits and unclear results; the compound was inactive in the other large screens. Unless noted, the call rests on the fitted dose curve; in most records, active means well fitted curve in the direction sought with a large enough effect; inconclusive means small, poorly fitted or top-dose-only effect, or another doubt; inactive means no such curve, though single readings can be large; an effect the other way counts as inactive or inconclusive.

Cc1nc(NCCc2ccccc2F)c(C#N)c(C)c1[N+](=O)[O-]	ALDH1A1 inh 14µM, PNC inhibitor inconclusive
O=C(Cc1ccccc1)Nc1scc(-c2ccccc2)c1C(=O)N1CCOCC1	none
CCN(CC)S(=O)(=O)c1cccc(NC2=NCCCCC2)c1	none (no result: ALDH1A1 inh, HPGD inh, PNC inhibitor)
Oc1ccc(Br)cc1C=Nc1ccc2c3c(cccc13)CC2	ALDH1A1 inh inconclusive, HPGD inh inconclusive, PNC inhibitor -98 (no result: HTT ATP protect)
CN(C)S(=O)(=O)c1ccc(S(=O)(=O)N(CC(=O)Nc2ccccc2)CC2CCCO2)cc1 (centres undefined)	ALDH1A1 inh inconclusive
COc1ccc(S(=O)(=O)N(C)c2ccc(C(=O)NCC3CCCO3)cc2)cc1 (centres undefined)	HPGD inh 2.8µM, PNC inhibitor inconclusive
CC1CCN(c2nc3c(c(=O)n(C)c(=O)n3C)n2CCSc2nc3ccccc3s2)CC1	ALDH1A1 inh inconclusive
CCN(CC)CC(=O)N1c2ccccc2CCc2ccc(NC(=O)c3cc(OC)c(OC)c(OC)c3)cc21	none (no result: HPGD inh, PNC inhibitor)
O=C(NC1CCCC1)C(c1ccncc1)N(C(=O)c1csnn1)C1CCCC1 (centres undefined)	ALDH1A1 inh 13µM (no result: HPGD inh, PNC inhibitor)
COc1ccccc1OCCC(=O)NCc1ccc2c(c1)OCO2	none (no result: HPGD inh, PNC inhibitor)
COc1cc(/C=C/C(=O)OCC(=O)NC(=O)NC23CC4CC(CC(C4)C2)C3)ccc1OCC#N	HPGD inh inconclusive, PNC inhibitor inconclusive
O=C(O)C1CC=CCC1C(=O)Nc1ccc2c(c1)OCCO2 (centres undefined)	ALDH1A1 inh inconclusive, PNC inhibitor -118.8
CC(NC(=O)CNC(=S)N(Cc1cccs1)C1CCCC1)c1ccccc1 (centres undefined)	ALDH1A1 inh 16µM (no result: HPGD inh, PNC inhibitor)
Cc1ccc(NC(=O)CN2C(=O)N/C(=C/c3cc(C)n(-c4ccc(C(=O)O)cc4)c3C)C2=O)cc1	HTT ATP protect inconclusive, ALDH1A1 inh inconclusive (no result: HPGD inh, PNC inhibitor)
O=S(=O)(c1ccc(Cl)cc1)N1CCCC1c1nc2ccccc2s1 (centres undefined)	none
O=C(Nc1cccnc1)c1ccc(NC(=O)c2ccco2)cc1	ALDH1A1 inh inconclusive, HPGD inh inconclusive
CC(C)c1ccc(C(=O)CSc2ncn[nH]2)cc1	ALDH1A1 inh inconclusive, HPGD inh 32µM
CC1CCN(c2c(NCC3CCC(C(=O)Nc4ccccn4)CC3)c(=O)c2=O)CC1 (centres undefined)	HPGD inh 22µM, PNC inhibitor -119 (no result: HTT ATP protect)
CC(NC(=O)Cc1ccc(-c2ccccc2)cc1)c1ccccc1 (centres undefined)	ALDH1A1 inh 11.2µM, HPGD inh 14.1µM
OC(COCc1ccc(Cl)cc1)CN1CCc2ccccc2C1 (centres undefined)	none
O=[N+]([O-])c1ccc(NN=C2c3ccccc3Cc3ccccc32)c([N+](=O)[O-])c1	none (no result: HTT aggregate, PNC inhibitor)
CC(C)CC1OCCC=CC1C (centres undefined)	none (no result: HTT aggregate, GoLoco inh red, HPGD inh, PNC inhibitor)
O=C(CC(Nc1ccccc1)c1ccccc1)C1CC1 (centres undefined)	none (no result: HPGD inh, PNC inhibitor)
Cc1ccc(NC(=O)COC(=O)Cn2cnc3ccccc32)cc1S(=O)(=O)N(C)C	ALDH1A1 inh 14µM
C[N+]1(CC#CC(O)(c2ccccc2)c2ccccc2)CCCC1	none (no result: HTT ATP protect)
COc1cccc(Cn2c(OCC3CCCO3)nc3c2c(=O)n(C)c(=O)n3C)c1 (centres undefined)	ALDH1A1 inh 7.1µM
CCOC(=O)C1(CCCc2ccccc2)CCN(C(=O)CCC2=NNC(=O)CC2)CC1	ALDH1A1 inh 2µM (no result: HPGD inh, PNC inhibitor)
COc1ccccc1CNC(=O)COc1ccccc1OC	none
CCOC(=O)N/N=C1/C[C@@H](O)[C@@H](O)[C@@H]2[C@@H]3C(=O)N(C(C)(C)C)C(=O)[C@H]3CC[C@H]12	HTT ATP protect inconclusive (no result: HTT aggregate, GoLoco inh red, HPGD inh, PNC inhibitor)
COc1ccc(-c2cc(-c3ccc(OC)cc3)c(C#N)c(SC)n2)cc1	ALDH1A1 inh inconclusive, HPGD inh inconclusive, PNC inhibitor -100.0
O=c1cc(CN2CCN(c3ccccc3F)CC2)c2cc(O)c(-c3ccccc3)cc2o1	ALDH1A1 inh 28µM (no result: HTT ATP protect)
Fc1cc2[nH]c(=S)[nH]c2cc1Cl	ALDH1A1 inh 32µM (no result: HPGD inh, PNC inhibitor)
CC(CCC(=O)O)C1CCC2C3CC[C@H]4CC(O)CC[C@@]4(C)C3C=C[C@]12C (some centres undefined)	none (no result: HTT aggregate, PNC inhibitor)
CCOc1ccccc1NC(=O)Cn1nnc(C(=O)Nc2ccccc2Cl)c1N	PNC inhibitor inconclusive
Cc1ccc(N/N=C2/CCCNC2=O)cc1	ALDH1A1 inh 22µM
CC(C)(C)OC(=O)NCCc1nnc(SCC(=O)c2ccc(Cl)cc2)o1	ALDH1A1 inh 13µM, PNC inhibitor inconclusive
COc1ccc(NC(=S)Nc2ccc3nsnc3c2)cc1	ALDH1A1 inh 22µM
